Unmarked numbers belong to inactive results.
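Note: TDF is a line of transformed human dermal fibroblasts of mesenchymal origin.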

The first test has as its system TDF. The test can be described thus: H1.0 immunofluorescence intensity relative to DMSO (% of DMSO); higher = stronger H1.0 induction, active = 120 or more. The conditions noted are these: concentration: 10 µM; 24 h. The essentials: (§1)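 H1.0 nuclear intensity or cell number is expressed as percent of the plate control, with the median of replicates taken. HCC1569 and TDF cells were treated with compounds at 10 µM for 24 h at 37 °C, in triplicate, then fixed and immunostained for H1.0 with DAPI as a nuclear stain. HCC1569 values were smoothed to correct for positional effects.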
Consider `Nc1ccn(C2OC(CO)C(O)C2O)c(=O)n1` (centres undefined) [Cytarabine], for which the H1.0 immunofluorescence intensity is 105.

For `COc1ccc(Cl)cc1NC(=O)Nc1cc(C)nc2ccccc12` [N-(5-Chloro-2-methoxyphenyl)-N'-(2-methyl-4-quinolinyl)urea], the H1.0 immunofluorescence intensity is 104.

`CCCCCC=CCC=CCCCCCCCCC(=O)O` [10(Z),13(Z)-Nonadecadienoic acid]: the H1.0 immunofluorescence intensity was 109.

In the case of `CCCC(CCC)C(=O)[O-].[Na+]` [Valproic acid sodium], the H1.0 immunofluorescence intensity is 95.

The next test has as its system HCC1569. The test can be described thus: H1.0 immunofluorescence intensity relative to DMSO (% of DMSO); higher = stronger H1.0 induction, active = 140 or more. The conditions noted are these: concentration: 10 µM; 24 h. Put shortly: as §1
As to `CCCCCCCCC=CCCCCCCCC(=O)O` [Oleic Acid], the H1.0 immunofluorescence intensity was 87.8.

`CCCCCCC=CCCCCCCCC(=O)O` [9(E)-Hexadecenoic acid]: the H1.0 immunofluorescence intensity is 105.

In the case of `O=c1ncnc2[nH][nH]cc1-2` [Allopurinol], the H1.0 immunofluorescence intensity was 88.4.

For the compound `COc1ccc(/C=C\c2cc(OC)c(OC)c(OC)c2)cc1OP(=O)([O-])[O-].[Na+].[Na+]`, the H1.0 immunofluorescence intensity is 140.

Consider `CCCCCC(O)C=CC=CCCCCCCCC(=O)O` (centres undefined), for which the H1.0 immunofluorescence intensity was 101.

Consider `Cl.FC(F)(F)c1cc(COC2CCCNC2c2ccccc2)cc(C(F)(F)F)c1` [L-733,060 hydrochloride], for which the H1.0 immunofluorescence intensity is 118.

As to `Nc1nccc(-c2c(-c3ccc(F)cc3)ncn2C2CCNCC2)n1`, the H1.0 immunofluorescence intensity is 143 (active).

Take `COc1ccc(/C=C\c2cc(OC)c(OC)c(OC)c2)cc1O` [2-methoxy-5-[(Z)-2-(3,4,5-trimethoxyphenyl)ethenyl]phenol]: the H1.0 immunofluorescence intensity is 162 (active).

As to `Cc1ccc(NC2=CC(=O)c3sc(C)nc3C2=O)cc1`, the H1.0 immunofluorescence intensity is 104.

As to `Cc1ccc(NC(=O)CCCCCC(=O)Nc2ccccc2N)cc1` [N~1~-(2-aminophenyl)-N~7~-(4-methylphenyl)heptanediamide], the H1.0 immunofluorescence intensity is 214 (active).

Take `CC(=O)O.CN=C(N)NCCCC(N)C(=O)O` [NG-Monomethyl-L-arginine acetate]: the H1.0 immunofluorescence intensity is 101.

Regarding `CC(CN1c2ccccc2Sc2ccccc21)N(C)C.Cl` (centres undefined) [Promethazine.HCl], the H1.0 immunofluorescence intensity was 121.

For `CC(=O)C1(O)CCC2C3CCC4=CC(=O)CCC4(C)C3CCC21C` (centres undefined) [17- Hydroxyprogesterone], the H1.0 immunofluorescence intensity is 104.

Regarding `CNc1cc(NS(=O)(=O)c2ccc(N)cc2)nc(NC)n1.Cl.Cl` [Ro 04-6790 dihydrochoride], the H1.0 immunofluorescence intensity is 84.4.

For the compound `CN(C)CCC=C1c2ccccc2C=Cc2ccccc21.Cl` [Cyclobenzaprine hydrochloride], the H1.0 immunofluorescence intensity was 110.

As to `CCCCCCCCCC(=O)OCC(CO)OC(=O)CCCCCCCCC` (centres undefined) [1,2-Didecanoyl-glycerol (10:0)], the H1.0 immunofluorescence intensity is 101.

On to `COc1ccnc(CS(=O)c2nc3cc(OC(F)F)ccc3[n-]2)c1OC.O.[Na+]` (centres undefined), for which the H1.0 immunofluorescence intensity was 100.

In the case of `CC(=O)NC(CSCC=C(C)CCC=C(C)C)C(=O)O` (centres undefined), the H1.0 immunofluorescence intensity was 103.

As for `CC(NC(=O)C(C#N)=Cc1ccc(O)c(O)c1)c1ccccc1` (centres undefined) [Tyrphostin AG 527], the H1.0 immunofluorescence intensity was 107.

As to `CC1=C2C(=COC(C)C2C)C(=O)C(C(=O)O)=C1O` (centres undefined) [Citrinin], the H1.0 immunofluorescence intensity was 97.8.

Regarding `CC1CCN=C(N)S1.Cl` (racemic), the H1.0 immunofluorescence intensity is 100.

As for `CCCCCC=CCC=CCC(O)C=CC=CCCCC(=O)O` (centres undefined), the H1.0 immunofluorescence intensity was 101.

`CN(C)CCOC(=O)COc1ccc(Cl)cc1.Cl` [Centrophenoxine hydrochloride]: the H1.0 immunofluorescence intensity is 107.

Take `CCCCCC=CCC=CCCCCCCCC(N)=O` [Linoleamide]: the H1.0 immunofluorescence intensity was 99.2.

As to `CC(=O)NC(CS)C(=O)O` (centres undefined) [N-Acetyl-Cysteine], the H1.0 immunofluorescence intensity was 90.6.

Take `CCCCCCCCC=CCC=CCC=CCCCC(=O)NCCO` [Mead ethanolamide]: the H1.0 immunofluorescence intensity is 96.2.

With `Cl.Fc1ccc(C(OCCCc2cnc[nH]2)c2ccc(F)cc2)cc1`, the H1.0 immunofluorescence intensity was 99.8.

For `CC(N)(Cc1ccc(O)c(O)c1)C(=O)O` [L-alpha-Methyl DOPA], the H1.0 immunofluorescence intensity was 86.8.

As to `CCCCCCCCOC(=O)C=Cc1ccc(O)c(O)c1` [n-Octyl caffeate], the H1.0 immunofluorescence intensity was 120.

For the compound `N=C1Sc2ccccc2C2=NCCCN12`, the H1.0 immunofluorescence intensity is 112.

For the compound `N#CC(=Cc1ccc(O)cc1)C(N)=C(C#N)C#N` [Tyrphostin AG 112], the H1.0 immunofluorescence intensity is 81.

Turning to `COC(=O)c1ccc2c(c1)NC(=O)C2=C(Nc1ccc(N(C)C(=O)CN2CCN(C)CC2)cc1)c1ccccc1` [Vargatef], the H1.0 immunofluorescence intensity is 113.

For `COc1ccc2c(c1OC)C(=O)OC2C1c2c(cc3c(c2OC)OCO3)CCN1C` (racemic), the H1.0 immunofluorescence intensity is 94.1.

For `Cc1cccc(C#Cc2ccccc2)n1.Cl` [6-Methyl-2-(phenylethynyl)pyridine hydrochloride], the H1.0 immunofluorescence intensity was 96.7.

Consider `C=CC1CN2CCC1CC2C(O)c1ccnc2ccc(OC)cc12.Cl.O` (centres undefined), for which the H1.0 immunofluorescence intensity is 95.

For `Cl.c1ccc(C2CCCC2NC2=NCCCCCCCCCCC2)cc1` (centres undefined) [MDL 12,330A hydrochloride], the H1.0 immunofluorescence intensity was 88.1.

For the compound `Nc1ccn(C2OC(CO)C(O)C2O)c(=O)n1` (centres undefined) [Cytarabine], the H1.0 immunofluorescence intensity is 102.

On to `COc1ccc(Cl)cc1NC(=O)Nc1cc(C)nc2ccccc12` [N-(5-Chloro-2-methoxyphenyl)-N'-(2-methyl-4-quinolinyl)urea], for which the H1.0 immunofluorescence intensity is 148 (active).

With `CCCCCC=CCC=CCCCCCCCCC(=O)O` [10(Z),13(Z)-Nonadecadienoic acid], the H1.0 immunofluorescence intensity is 103.

As to `CCCC(CCC)C(=O)[O-].[Na+]` [Valproic acid sodium], the H1.0 immunofluorescence intensity was 99.9.

The values are drawn from the supplement of paper PMC7156485.
